Artemis endo inh: Artemis (human) endonuclease inhibition; Q96SD1; recombinant Artemis, quenched FAM hairpin cleavage fluorescence; inhibition, % at 10 µM; 30,000 compounds, 0.78% hits;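 active = at 10 µM dose, at least 30% inhibition, measured as corrected fluorescence normalized to stimulator and neutral control wells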
Large screens that a line does not name were inactive. The full list was thinned out, with hits kept by preference.

C#CCOCOCC#CCN(CC)CC	none
CC(=O)c1ccc2c(c1)C1C(Cl)C(Sc3ccccc3[N+](=O)[O-])CC1C(c1ccccc1[N+](=O)[O-])N2 (configuration not stated)	Artemis endo inh 31.0
COCCCn1c(N)c(C(=O)OCCOC)c2nc3ccccc3nc21	Artemis endo inh 38.0
Nc1c(C(=O)NC2CCCC2)c2nc3ccccc3nc2n1CC1CCCO1 (configuration not stated)	Artemis endo inh 30.6
CN1C2CCC1CC(OC(=O)c1cc(Cl)cc(Cl)c1)C2 (configuration not stated)	none
Cc1cc(C)n(CCOC(=O)C2C(C=C(Cl)Cl)C2(C)C)n1 (configuration not stated)	none
CCOP(=O)(C#CC(C)(C)C)C1(O)CCCCC1 (configuration not stated)	none
Cc1nc2c(=O)n(C)c(=O)nc-2n(C)n1	Artemis endo inh 78.4
CCOP(=O)(CN(CC)CCNP(=O)(OCC)OCC)OCC	none
COc1nc(NC(C)C)nc(NC(C)C)n1	none
CC(C)OC(=O)c1c(N)n(Cc2ccco2)c2nc3ccccc3nc12	none
COCCOC(=O)c1c(N)n(Cc2ccc(OC)cc2)c2nc3ccccc3nc12	none
CC(C)OCCCNC(=O)c1c(N)n(Cc2cccs2)c2nc3ccccc3nc12	none
Cc1ccc2c(c1)CC1(CN2C)C(=O)NC(=O)N(CCC2=CCCCC2)C1=O (configuration not stated)	none
CC(=O)OC1C2CCCC1C(N1CCCC1)CC2 (configuration not stated)	none
CCOC(=O)c1c(N)n(CCCOC(=O)c2ccco2)c2nc3ccccc3nc12	none
CN1CSC(=S)N(C)C1	none
CCOC(=O)C1CCN(/C=C2/C(=O)NC(=O)N(Cc3ccco3)C2=O)CC1	none
Fc1cccc(CCNCc2ccccn2)c1	none
CC12CCCCC1N(O)CN2O (configuration not stated)	none
COCCOC(=O)c1c(N)n(Cc2ccco2)c2nc3ccccc3nc12	none
O=C(Nc1ccc(Br)cc1)c1nn(C23CC4CC(CC(C4)C2)C3)cc1Br	none
CCCN(CC#CCO)CCC	none
COC(=O)c1c(N)n(Cc2ccc(OC)cc2)c2nc3ccccc3nc12	Artemis endo inh 31.0
Cc1cc(C)nc(-n2c(C)nc3cc(Cl)ccc3c2=O)c1	none

Assay outcomes from PubChem.
